The supplement of paper PMC10338343
± gives the standard deviation. The full ranking holds about 5,500 sequences; the median of “pre-steady-state target cleavage rate” is about 0.1, and the highest 2% start at about 0.64. Many of the other results were omitted from the sample, so the highest values are more common in it than they were.

Tested on: MIWI (PIWIL1) piRISC loaded with piRNA #2 (30 nt)
Assay: pre-steady-state target cleavage rate (min^-1); MIWI and MILI are mouse PIWI proteins and EfPiwi is from a freshwater sponge; tags in brackets are library labels; higher = faster piRNA-guided slicing of the target
Settings: guide: piRNA #2 5'p-UUAGGUAACCCAGUAGAUCCAGAGGAAUUC; auxiliary factor: 500 nM mouse GTSF1
Summary of the method: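 For Cleave-'n-Seq, a transcribed, DNA-blocked target RNA library […] met 1 nM active affinity-purified piRISC with one synthetic guide at 33 °C for 0–8 or 0–960 min in HEPES–potassium acetate buffer, with or without 500 nM GTSF1 partner protein. Uncleaved targets were sequenced and normalised to depth and weakly complementary targets, with three trials pooled and k3 capped at 0.0001 min^-1. A burst-and-steady-state fit supplied the pre-steady-state cleavage rate.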

| Sequence | pre-steady-state target cleavage rate |
| --- | --- |
| CAAUUCCUCUAGGAUCUACUGGGUUACCUAA | 0.434 ± 0.048 |
| CUUAACCUGUGGAACUACUGGGUUACCUAA | 0.177 ± 0.048 |
| GAAUUCCUCUGGAUCUACUGGGUUACCAUAA | 0.383 ± 0.049 |
| GAAUUCCUGUGGAUCUACUGCGUUACCUAA | 0.362 ± 0.053 |
| CUUAUCCUCUCGAUCUACUGCGUUACCUAA | 0.636 ± 0.048 |
| CUUUUCCUCUCGAUCAACUGGGUUACCUAA | 0.553 ± 0.039 |
| GAUUUCCUCUCGAUCUACUGGGUUACCUAA | 0.66 ± 0.067 |
| CUAUUCCUCCGGAUCUACUGGGUUACCUAA | 0.697 ± 0.12 |
| GAAUUCCUCUGGAUCUUCUGGGAUACCUAA | 0.108 ± 0.018 |
| CUAUUCCUCUGCAUCUACUGCGUUACCUAA | 0.654 ± 0.047 |
| GAAAUCCUCUGGUUCUACUGGGUUACCUAA | 0.624 ± 0.05 |
| CUAUUCCUCUGCAUCUUCUGGGUUACCUAA | 0.316 ± 0.028 |
| CAAUUGCUCUGGAUCUACUGGGUUACCUUA | 0.212 ± 0.048 |
| CAAUUCCUCAGGAUCUACUGGGUUACCUUA | 0.604 ± 0.075 |
| CAAUUCCACUGGAUCUACUGGGUUAGCUAA | 0.223 ± 0.076 |
| GAAUUCCUCUGGUCUACUGGGUUACCUAA | 0.301 ± 0.059 |
| CUUUUCCUCUGAUCUACUGGGUUACCUAA | 0.304 ± 0.036 |
| CUUUUCCUCUGGAUCUUCUGGGAUACCUAA | 0.146 ± 0.022 |
| CAAUUCCUCUGGAUCUACUGGGUUACGUAA | 0.598 ± 0.065 |
| GAAUUCCUCUGGAUCUACUGAGUUACCUAA | 0.67 ± 0.046 |
| CUUUUCCUCUGGAUCUACUGCGUUAGCUAA | 0.142 ± 0.048 |

| Sequence | pre-steady-state target cleavage rate |
| --- | --- |
| GAAUUCCUCUCCAUCUACUGGGUUACCUAA | 0.706 ± 0.051 |
| GAAUUCCUCUGGAACUACUGGGUUUCCUAA | 0.646 ± 0.21 |
| CAAAUCCUCAGGAUCUACUGGGUUACCUAA | 0.754 ± 0.059 |
| CUAUUCCUCUAGAUCUACUGGGUUACCUAA | 0.67 ± 0.042 |
| CUAUUCCUCUGGAAGUACUGGGUUACCUAA | 0.631 ± 0.046 |
| CUAAUCCUCUGGAUCAACUGGGUUACCUAA | 0.381 ± 0.043 |
| CUAUUCCUCUGGAUAUACUGGGUUACCUAA | 0.772 ± 0.057 |
| CUAUUCCUCUAGGAUCUACUGGGUUACCUAA | 0.278 ± 0.041 |
| GAAUUCCUCUGGAUCUACUGGCUAACCUAA | 0.0225 ± 0.0083 |
| CUAUUCCUCCUGGAUCUACUGGGUUACCUAA | 0.613 ± 0.06 |
| CAAUUCCUCUGGUCUACUGGGUUACCUAA | 0.369 ± 0.088 |
| CUAUUCCUCACCAUCUACUGGGUUACCUAA | 0.384 ± 0.049 |
| CUUUUCCUCUGGAUCUACUGGGUAACCAAA | 0.13 ± 0.034 |
| CUUAUCCUCUGGUUCUACUGGGUUACCUAA | 0.607 ± 0.047 |
| CUAUUCCUCGGAUCUACUGGGUUACCUAA | 0.447 ± 0.083 |
| GAAUUCCUCUCGGAUCUACUGGGUUACCUAA | 0.442 ± 0.048 |
| CUUUUCCUCUGGAUCUACUGCGUAACCUAA | 0.174 ± 0.032 |
| GAAUUCCUCUCGAUCUACUGGGUUACCUUA | 0.629 ± 0.069 |
| GUAUUCCUCUGGAUCUACUGGGUUACGUAA | 0.377 ± 0.057 |
| CUUAAGGUCUGCAUCUAGUGGGUUACCUAA | 0.0327 ± 0.0059 |
| CAAUUCCUCUGGAUCCUACUGGGUUACCUAA | 0.29 ± 0.055 |

| Sequence | pre-steady-state target cleavage rate |
| --- | --- |
| CUUUUCCUCUGGCAUCUACUGGGUUACCUAA | 0.331 ± 0.089 |
| CUUAUCCUCUGGAUUACUGGGUUACCUAA | 0.481 ± 0.04 |
| GAAUUCCUCUGCAUCUACUGCGUUACCUAA | 0.591 ± 0.054 |
| CUAAUCCUCUGGAUCUACUGGGUUACCUAA | 0.412 ± 0.061 |
| GAAUUCCUCUGGAUCUACUGGGUGACCUAA | 0.244 ± 0.038 |
| CUUAACCUCUGGAUCUACUGGUUACCUAA | 0.0564 ± 0.012 |
| CAAUUCCUCUGGAUUCUACUGGGUUACCUAA | 0.473 ± 0.059 |
| CAAUUCGACUGGAUCUACUGGGUUACCUAA | 0.357 ± 0.05 |
| CAAUUCCUCUGAUCUACUGGGUUACCUAA | 0.528 ± 0.061 |
| CUUUUCCUCUGGAUCUACUGGGUUACGUAA | 0.664 ± 0.034 |
| CUUUUCCUCUGCAUCUACUGGGAUACCUAA | 0.128 ± 0.018 |
| CAUUUCCUCUGGAUCUACUGGGUUACGUAA | 0.622 ± 0.062 |
| CUUUUCCUCUCGAUCUACUGGGUUACCUAA | 0.602 ± 0.04 |
| CUAAUCCUCUCGAUCUACUGGGUUACCUAA | 0.631 ± 0.042 |
| CAAUUCCUCUGGAACUACUCGGUUACCUAA | 0.157 ± 0.022 |
| CUUAUCCUCUGGAUCUUCUGGGUUACGUAA | 0.45 ± 0.055 |
| CUAUUCCUCUGGAUCUACUGGGUUACCUAAA | 0.333 ± 0.047 |
| CUAAUCCUCAGGAUCUACUGGGUUACCUAA | 0.55 ± 0.055 |
| CUUUUCCUCUGGUUCUACUGGGUUACCUAA | 0.621 ± 0.042 |
| CUAUUCCUCUCGGAUCUACUGGGUUACCUAA | 0.575 ± 0.089 |
| CAAUUCCUCUGGAUACUACUGGGUUACCUAA | 0.519 ± 0.068 |

| Sequence | pre-steady-state target cleavage rate |
| --- | --- |
| CUUAACCACUGGAACUACUGGGUUACCUAA | 0.292 ± 0.025 |
| CUUAAGGACUGGAUCUUCUGGGUUACCUAA | 0.0593 ± 0.037 |
| CUUAAGGUAUGGAUCUACUGGGUUACCUAA | 0.323 ± 0.035 |
| GAAUUCCACUGGAUCUACUCGGUUACCUAA | 0.193 ± 0.022 |
| CUUAUCCUCUGGAUCUACUGGGUUACGUUA | 0.469 ± 0.07 |
| CAAUUCCUCUGGUUCUACUGGGAUACCUAA | 0.145 ± 0.038 |
| GAAUUCCUCUGGAUCUACUGGAGUUACCUAA | 0.00576 ± 0.0035 |
| CUUAUCCUCUGGAUCUACUGCGUUACCUAA | 0.498 ± 0.055 |
| CUUAUCCUCGUGGAUCUACUGGGUUACCUAA | 0.161 ± 0.032 |
| CUUAAGGAGAGGAUCUACUGGGUUACCUCA | 0.012 ± 0.0055 |
| CUUAAGGAGUGGAUCUACUGGGUUACCAUA | 0.0428 ± 0.015 |
| GAAUUCCUCUGGAUAUACUGGGUUACCUAA | 0.551 ± 0.038 |
| GAAUUCCUCUGGAUCUACUGGGUUACCAUA | 0.364 ± 0.05 |
| GAAUUCCUCUGGAUCUACUGGGUUACAUAA | 0.64 ± 0.057 |
| CAAUUCCUCACCAUCUACUGGGUUACCUAA | 0.573 ± 0.069 |
| CAAUUCCUCUGGAUCUACUGGGUUACCAAA | 0.509 ± 0.068 |
| CAAUUCCUCUGGAUAUACUGGGUUACCUAA | 0.724 ± 0.043 |
| CUUAACCUCUGGAUCUACUGGAGUUACCUAA | 0.00317 ± 0.0031 |
| CUUUUCCUCAGGAUCUACUGGGUUACGUAA | 0.523 ± 0.067 |
| CAAUACCUCAGGAUCUACUGGGUUACCUAA | 0.656 ± 0.061 |
| CAAUUCCUCUGGAUCUACUGGGUUACCAUAA | 0.588 ± 0.078 |
